Reference: PubChem BioAssay (NCI)
This is part of a sample that, as a whole, favours compounds with a hit. Of some 83,000 tested, about 20% had one in any assay.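 48-hour exposure, single concentration, 96-well plates; percent growth endpoint where 0 means no net growth. Active: below 10.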 Activity calls are given as the source filed them.

How the values were obtained:
Assay in all cases: NCI-60 one-dose screen, 48 h (100 = growth as untreated, 0 = no growth, -100 = all killed)
NCI-H23 lung = details: 10 µM unless noted
NCI-H226 lung = details: 10 µM unless noted
NCI-H322M lung = details: 10 µM unless noted
HOP-62 NSCLC = details: 10 µM unless noted
NCI-H460 lung = details: 10 µM unless noted
HOP-92 NSCLC = details: 10 µM unless noted
NCI-H522 lung = details: 10 µM unless noted
A549/ATCC NSCLC = details: 10 µM unless noted
786-0 renal = details: 10 µM unless noted
COLO 205 colon = details: 10 µM unless noted
DU-145 prostate = details: 10 µM unless noted
MALME-3M melanoma = details: 10 µM unless noted
MDA-MB-231 breast = details: 10 µM unless noted
RXF 393 renal = details: 10 µM unless noted
SF-268 CNS = details: 10 µM unless noted
SF-295 CNS = details: 10 µM unless noted
SF-539 CNS = details: 10 µM unless noted
M14 melanoma = details: 10 µM unless noted
UACC-257 melanoma = details: 10 µM

Measured: growth

COc1ccc2c(C3=C(c4cn(C)c5ccccc45)C(=O)NC3=O)coc2c1
inactive: NCI-H23 lung 34.8% | NCI-H226 lung 20.3% | NCI-H322M lung 58.4% | HOP-62 NSCLC 45.3% | HOP-92 NSCLC 25.3% | A549/ATCC NSCLC 38.7% | 786-0 renal 44.9% | DU-145 prostate 31.1% | MALME-3M melanoma 97.1% | MDA-MB-231 breast 30.4% | SF-268 CNS 67.6% | SF-295 CNS 36.3% | M14 melanoma 36.9%
active: NCI-H460 lung 9.16% | NCI-H522 lung -29.5% | COLO 205 colon 1.81% | RXF 393 renal -10.2% | SF-539 CNS 1.16%

COc1ccc([C@@H]2[C@@H](O)C(=O)N2c2cc(OC)c(OC)c(OC)c2)cc1
inactive: NCI-H23 lung 25.6% | NCI-H322M lung 43.1% | HOP-62 NSCLC 22.7% | A549/ATCC NSCLC 23.3% | 786-0 renal 19.2% | DU-145 prostate 12.7% | MALME-3M melanoma 49.9% | MDA-MB-231 breast 30.4% | RXF 393 renal 24% | SF-268 CNS 46.9% | SF-295 CNS 19.8% | M14 melanoma 12.5%
active: NCI-H226 lung -7.75% | NCI-H460 lung 3.07% | HOP-92 NSCLC -1.78% | NCI-H522 lung -21.2% | COLO 205 colon -78.7% | SF-539 CNS -7.72%

C=CCn1c(SCC(=O)Nc2cccc(C(=O)/C=C/c3ccc(OC)c(OC)c3)c2)nc2ccccc2c1=O
inactive: NCI-H23 lung 93.2% | NCI-H226 lung 83.7% | NCI-H322M lung 87.8% | HOP-62 NSCLC 103% | NCI-H460 lung 91.7% | HOP-92 NSCLC 84.6% | NCI-H522 lung 83.6% | A549/ATCC NSCLC 89.1% | 786-0 renal 100% | COLO 205 colon 116% | DU-145 prostate 95.2% | MALME-3M melanoma 84.7% | MDA-MB-231 breast 89.7% | RXF 393 renal 87.9% | SF-268 CNS 89.1% | SF-295 CNS 104% | SF-539 CNS 90.3% | UACC-257 melanoma 108% | M14 melanoma 114%

COc1cnc2c(c1)C(=O)c1c-2n(CCCn2ccnc2)c(=O)c2cc(OC)c(OC)cc12
inactive: NCI-H226 lung 29.7% | SF-268 CNS 29.2%
active: NCI-H23 lung -1.32% | NCI-H322M lung -8.33% | HOP-62 NSCLC -47.5% | NCI-H460 lung -47.9% | HOP-92 NSCLC -12.2% | NCI-H522 lung -80.5% | A549/ATCC NSCLC -14.9% | 786-0 renal -14.9% | COLO 205 colon -85.2% | DU-145 prostate -2.47% | MALME-3M melanoma -51.4% | MDA-MB-231 breast -0.696% | RXF 393 renal -10.5% | SF-295 CNS -20.5% | SF-539 CNS -35.2% | M14 melanoma -86.5%

C=CCn1c(SCC(=O)Nc2cccc(C(=O)/C=C/c3ccccc3)c2)nc2ccccc2c1=O
inactive: NCI-H23 lung 77.2% | NCI-H226 lung 78.1% | NCI-H322M lung 91.5% | HOP-62 NSCLC 113% | NCI-H460 lung 91.8% | HOP-92 NSCLC 76.1% | NCI-H522 lung 86.2% | A549/ATCC NSCLC 82.6% | 786-0 renal 100% | COLO 205 colon 120% | DU-145 prostate 77.4% | MALME-3M melanoma 100% | MDA-MB-231 breast 94.4% | RXF 393 renal 83.3% | SF-268 CNS 92% | SF-295 CNS 95.7% | SF-539 CNS 77.1% | UACC-257 melanoma 118% | M14 melanoma 77.1%

COc1cc2c3c(n(CCCNCC4CC4)c(=O)c2cc1OC)-c1cc2c(cc1C3=O)OCO2
active: NCI-H23 lung -52.6% | HOP-62 NSCLC -85.8% | NCI-H460 lung -58.7% | NCI-H522 lung -66.1% | A549/ATCC NSCLC -85.1% | 786-0 renal -98.2% | DU-145 prostate -52.9% | MDA-MB-231 breast -73.6% | SF-539 CNS -88%
inactive: NCI-H226 lung 61.9% | NCI-H322M lung 66.9% | HOP-92 NSCLC 90.8% | COLO 205 colon 38% | MALME-3M melanoma 71.1% | RXF 393 renal 43.9% | SF-268 CNS 45.6% | SF-295 CNS 22.3% | M14 melanoma 31.9%

Cc1cc(=O)n2nc(-c3c[nH]c4ccccc34)sc2n1
inactive: NCI-H23 lung 92.6% | NCI-H226 lung 98.6% | NCI-H322M lung 93.4% | HOP-62 NSCLC 101% | NCI-H460 lung 100% | HOP-92 NSCLC 98.4% | NCI-H522 lung 90.4% | A549/ATCC NSCLC 96.3% | 786-0 renal 106% | COLO 205 colon 102% | DU-145 prostate 107% | MALME-3M melanoma 85% | MDA-MB-231 breast 90.6% | RXF 393 renal 105% | SF-268 CNS 102% | SF-295 CNS 103% | SF-539 CNS 92.7% | M14 melanoma 107%

COc1cc2c3c(n(CCCNC4CCCC4)c(=O)c2cc1OC)-c1cc2c(cc1C3=O)OCO2
active: NCI-H23 lung -62.8% | NCI-H322M lung 6.3% | HOP-62 NSCLC -78% | NCI-H460 lung -74.4% | A549/ATCC NSCLC -78.8% | 786-0 renal -87.9% | COLO 205 colon -89.9% | DU-145 prostate -78.5% | MALME-3M melanoma -75% | MDA-MB-231 breast -76.6% | SF-268 CNS -42.7% | SF-295 CNS -76.8% | SF-539 CNS -85.4% | M14 melanoma -88.9%
inactive: NCI-H226 lung 80.5% | HOP-92 NSCLC 103% | NCI-H522 lung 54.6% | RXF 393 renal 49.7%

COC(=O)c1nc(-c2ccc(C)cc2)oc1S(=O)(=O)N1CCN(c2oc(-c3ccccc3)nc2C#N)CC1
inactive: NCI-H23 lung 102% | NCI-H226 lung 101% | NCI-H322M lung 103% | HOP-62 NSCLC 112% | NCI-H460 lung 103% | HOP-92 NSCLC 106% | NCI-H522 lung 92.2% | A549/ATCC NSCLC 102% | 786-0 renal 102% | COLO 205 colon 107% | DU-145 prostate 104% | MALME-3M melanoma 98.6% | MDA-MB-231 breast 102% | RXF 393 renal 109% | SF-268 CNS 98% | SF-295 CNS 103% | SF-539 CNS 98.6% | UACC-257 melanoma 111% | M14 melanoma 74%
